The campaign covered roughly 360,000 compounds. About 25,000 (6.9%) were called active. Inconclusive results (about 9%) are left out. Calls follow the shape of the dose curve; as a rule, active = well fitted inhibition curve with a large enough effect; inconclusive = small, poorly fitted or top-dose-only effect; inactive = flat fitted curve, though single readings scatter. The full list was thinned out, with actives kept by preference.

Results on 54 compounds are retold here after PubChem BioAssay AID588342 (National Center for Advancing Translational Sciences (NCATS), 2011).
Potency is read from the fitted curve at half-maximal effect.

Luciferin 4-monooxygenase (Photinus pyralis), sequence (P08659 whole entry, looked up): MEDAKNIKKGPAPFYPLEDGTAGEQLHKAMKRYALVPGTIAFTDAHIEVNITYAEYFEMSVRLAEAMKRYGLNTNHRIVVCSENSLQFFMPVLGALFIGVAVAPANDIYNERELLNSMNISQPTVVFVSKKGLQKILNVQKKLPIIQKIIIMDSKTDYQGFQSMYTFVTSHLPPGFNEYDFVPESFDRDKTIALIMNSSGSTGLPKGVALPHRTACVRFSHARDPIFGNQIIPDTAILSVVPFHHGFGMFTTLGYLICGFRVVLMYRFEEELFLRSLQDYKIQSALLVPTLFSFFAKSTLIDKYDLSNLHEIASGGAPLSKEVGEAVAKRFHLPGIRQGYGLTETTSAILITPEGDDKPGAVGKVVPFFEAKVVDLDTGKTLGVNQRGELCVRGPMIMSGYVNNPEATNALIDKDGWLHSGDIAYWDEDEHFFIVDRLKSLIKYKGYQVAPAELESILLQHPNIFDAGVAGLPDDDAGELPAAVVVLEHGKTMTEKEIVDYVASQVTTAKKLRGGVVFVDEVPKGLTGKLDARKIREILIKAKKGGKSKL

This test concerns the target Luciferin 4-monooxygenase (Photinus pyralis) (UniProt P08659). The experiment in a line: qHTS profiling assay for firefly luciferase inhibitor/activator using purifed enzyme and Km concentrations of substrates (counterscreen for miR-21 project). Also: nearly all actives have a fitted effect of over 55% in size.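 As to activity change, negative = inhibition: plate controls were vehicle for no effect and reference inhibitor for full effect.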 The following applies: purified FLuc, luminescence inhibition; series mostly up to 57.5 µM; activity change, negative = inhibition: at the top concentration. The method in brief:
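Purified P. pyralis luciferase, 10 nM final, with Km-level 10 uM D-luciferin and 10 uM ATP in 50 mM Tris acetate pH 7.5, 10 mM Mg acetate, 0.01% Tween-20, 0.05% BSA; 6-point qHTS titration about 60 µM downward; luminescence read.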
In the case of `CCCN=C1NC(=O)C(CC(=O)NCCc2ccc(OC)c(OC)c2)S1` (centres undefined), the “activity change, negative = inhibition” value was 3.61% (inactive).
Consider `CCc1ccccc1NC(=O)c1ccc2snnc2c1`, for which the “activity change, negative = inhibition” value was -1.29% (inactive).
Take `CCCN(CC(=O)NC(=O)NC1CCCCC1)CC(=O)Nc1cc(Cl)ccc1Cl`: the “activity change, negative = inhibition” value was -0.397% (inactive).
Take `COc1cc(C(c2c(NC(=O)c3ccco3)sc(C)c2C)N2CCOCC2)cc(OC)c1OC` (centres undefined): the “activity change, negative = inhibition” value is -0.244% (inactive).
With `COc1ccc(N2CCN(C(=O)c3c(C)oc4nc(C)nc(N5CCCC5)c34)CC2)cc1`, the “activity change, negative = inhibition” value was 6.34% (inactive).
Same read-out and setting: to `C=CCC(Nc1ccccc1)c1cccc(OC)c1OC` (centres undefined) belongs -12.1% (inactive).
As to `O=C(O)c1cc(S(=O)(=O)Nc2ccc3cn[nH]c3c2)ccc1Br`, the “activity change, negative = inhibition” value was -5.78% (inactive).
For `COc1ccc(S(=O)(=O)Nc2ccc3cn[nH]c3c2)cc1[N+](=O)[O-]`, the “activity change, negative = inhibition” value was 2.65% (inactive).
Turning to `COCn1c(COc2ccccc2)nc2ccccc21`, the Potency is 16.9 µM (active).
Take `CN(C)S(=O)(=O)c1cccc(NC(=S)N/N=C/C(=O)c2ccccc2)c1`: the “activity change, negative = inhibition” value was -12.4% (inactive).
Take `Cc1ccccc1C(=O)NCc1nc(-c2ccc(Cl)cc2)no1`: the “activity change, negative = inhibition” value was -1.77% (inactive).
With `CCOC(=O)c1ccc(NC(=O)CCn2cnnn2)cc1`, the “activity change, negative = inhibition” value was 2.52% (inactive).
For `CC1CCC(C(C)C)C(=O)/C1=C\c1ccc(NC(=O)CCC(=O)O)cc1` (centres undefined), the Potency is 16.9 µM (active).
Take `CCCCn1c(N)c(N(CCOC)C(=O)c2oc3ccc(OC)cc3c2C)c(=O)[nH]c1=O`: the “activity change, negative = inhibition” value was 2.03% (inactive).
For `CN1CCN(CC(=O)Nc2sc3c(c2C#N)CCC(C(C)(C)C)C3)CC1` (centres undefined), the “activity change, negative = inhibition” value was 2.26% (inactive).
On to `Cc1cccc(NC(=O)c2ccc3nsnc3c2)c1C`, for which the “activity change, negative = inhibition” value is -18.7% (inactive).
Consider `Cc1ccc(S(=O)(=O)N(C)CC(=O)OCC(=O)Nc2ccccc2)cc1`, for which the “activity change, negative = inhibition” value was -3.85% (inactive).
In the case of `CC(=O)c1c(C)[nH]c(C(=O)COc2ccc3c(C)cc(=O)oc3c2)c1C`, the “activity change, negative = inhibition” value is 5.31% (inactive).
The same measure, in the same setting: to `COc1ccc(-c2[nH]c3c(c2-c2c(-n4cccc4)n(C)c(=O)n(C)c2=O)c(=O)n(C)c(=O)n3C)cc1` belongs -0.923% (inactive); to `Cc1ccccc1C(=O)O`, 1.05% (inactive); to `Cn1nnnc1SCCNCc1ccc(Cl)c(Cl)c1`, -6.85% (inactive).
For the compound `Cc1ccc(-c2cc(C(F)(F)F)c(C#N)c(SCC(=O)Nc3ccccc3)n2)cc1`, the “activity change, negative = inhibition” value is -0.837% (inactive).
`COc1ccc(/C=N/N=C2/C(=O)Nc3ccccc32)cc1O`: the Potency is 19 µM (active).
Regarding `Cc1ccccc1-n1c(=O)c2ccccc2n(Cc2ccc(F)cc2)c1=O`, the “activity change, negative = inhibition” value was 4.16% (inactive).
Turning to `Oc1ccccc1-c1nc(/C=C/c2ccc(F)cc2)no1`, the Potency is 0.757 µM (active).
For the compound `CC(=O)NCCc1nc2cc(NC(=O)c3ccccc3)ccc2n1C`, the Potency was 16.9 µM (active).
For `CC(CCCc1ccccc1)NC(=O)c1nn(-c2ccc(Cl)cc2)nc1CO` (centres undefined), the “activity change, negative = inhibition” value was 1.51% (inactive).
As for `O=C(COc1ccc(Br)cc1F)NC1CCN(Cc2ccccc2)CC1`, the “activity change, negative = inhibition” value was 0.0424% (inactive).
As to `Cc1cc(=O)n(CC(=O)Nc2cccc([N+](=O)[O-])c2)c(-n2nc(C)cc2C)n1`, the “activity change, negative = inhibition” value is 3.47% (inactive).
For the compound `CCC(=O)Nc1ccc2nn(-c3ccc(F)cc3)nc2c1`, the Potency was 1.35 µM (active).
Consider `Cc1ccc(NC(=O)Cn2nnc3sc4c(c3c2=O)CCC(C)C4)cc1` (centres undefined), for which the “activity change, negative = inhibition” value is -7.12% (inactive).
As for `Cc1nn(Cc2ccccc2)c(Cl)c1C(=O)OC1CCOC1=O` (centres undefined), the “activity change, negative = inhibition” value was 2.71% (inactive).
The same measure, in the same setting: to `CCc1ccc(NS(=O)(=O)c2ccc3[nH]cc(C(=O)NCCc4cccc(C)c4)c(=O)c3c2)cc1` belongs -6.98% (inactive).
Turning to `Cc1cccc(Oc2c([N+](=O)[O-])c(=O)n(C)c3ccccc23)c1`, the “activity change, negative = inhibition” value was -3.1% (inactive).
The same measure, in the same setting: to `Cc1cc2c(cc3c(SCc4cccc(Cl)c4)nnc(C)n32)o1` belongs -12.8% (inactive).
For `COCCn1c(C)cc(C(=O)COC(=O)CNC(=O)c2ccco2)c1C`, the “activity change, negative = inhibition” value is -9.9% (inactive).
Turning to `Cc1cc(Nc2ccccc2)n(CCC#N)n1`, the “activity change, negative = inhibition” value was 5.51% (inactive).
As for `C/C(N)=C(/C#N)C(=O)COC(=O)c1cc(-c2cccc(Br)c2)nc2ccccc12`, the “activity change, negative = inhibition” value is -18.4% (inactive).
Still for that read-out and setting: for `Cc1cccc(Cn2c(CN3CCC(C(=O)NCc4ccccc4Cl)CC3)cc3ccccc32)c1` the value was -0.0278% (inactive).
`CCSc1nsc(NC(=O)Nc2cccc(C(C)=O)c2)n1`: the Potency was 19 µM (active).
With `COc1ccc(-c2cn[nH]c2-c2ccc(OC)cc2)cc1`, the “activity change, negative = inhibition” value is 4.38% (inactive).
For `Cc1nn(Cc2ccc(F)cc2)c(C)c1NC(=O)c1cc(CC(C)C)on1`, the “activity change, negative = inhibition” value is -4.75% (inactive).
`Cc1nnc(N(Cc2ccco2)C(=O)c2ccno2)s1`: the “activity change, negative = inhibition” value was -14.6% (inactive).
With `NNC(=O)c1cccc(COCC(F)(F)C(F)F)c1`, the “activity change, negative = inhibition” value was 6.5% (inactive).
Still for that read-out and setting: to `Cc1ccc(NC(=S)NCc2ccccc2Cl)c(C)c1` belongs -7.17% (inactive).
Consider `Cc1ccccc1OCC(=O)Nc1ccc2c(c1)ncn2C`, for which the Potency is 21.3 µM (active).
Turning to `CC(=O)c1ccc(S(=O)(=O)N(C)CCCC(=O)N(C)Cc2ccccc2F)cc1`, the “activity change, negative = inhibition” value was 2.93% (inactive).
Regarding `O=C(CSc1oc(-c2ccco2)nc1S(=O)(=O)c1ccccc1)c1ccc(Cl)cc1`, the “activity change, negative = inhibition” value is -4.3% (inactive).
`Cc1ccc(NC(=O)c2oc3ccccc3c2C)c([N+](=O)[O-])c1`: the “activity change, negative = inhibition” value is -14% (inactive).
Turning to `O=C(CSCc1ccc(Cl)cc1)N1CCCCC1`, the Potency was 16.9 µM (active).
Take `CCCNC(=O)CCc1c(C)nc2c(c(C)nn2-c2ccc(C)cc2)c1C`: the “activity change, negative = inhibition” value is -1.39% (inactive).
Turning to `CN(C)S(=O)(=O)c1cccc(NC(=O)COC(=O)c2cc(=O)[nH]c(=O)[nH]2)c1`, the “activity change, negative = inhibition” value is 1.02% (inactive).
With `Cc1ccc(Nc2c(-c3ccc(Cl)cc3)nc3sccn23)c(C)c1`, the “activity change, negative = inhibition” value is 1.53% (inactive).
With `COc1ccc(C)cc1Nc1nc(-c2c(C)[nH]c3ccccc23)cs1`, the Potency is 13.5 µM (active).
